Rows were chosen to be rich in hits. Some 2.3% of all compounds tested hit in one or more screens of this group.
Tau fibril FP = tau fibrillization inhibition (FP) | K18 P301L tau heparin fibrillization, Alexa594 FP, 6 h | Potency, µM (top dose mostly 57.7 µM), inactives show at the highest dose activity, negative = inhibition, hits mostly inhibitors | 280,000 compounds, 0.39% hits | AID 1468; also: potency is read from the fitted curve at half-maximal effect; nearly all actives have a fitted effect of over 55% in size
Target sequence (P10636 561-689 P618L limits assumed): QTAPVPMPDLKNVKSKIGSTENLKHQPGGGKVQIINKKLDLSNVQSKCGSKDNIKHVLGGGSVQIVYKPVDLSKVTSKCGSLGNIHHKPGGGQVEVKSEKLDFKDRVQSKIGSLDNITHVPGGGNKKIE
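Recombinant K18 P301L […], labeled with Alexa 594 at 0.24 uM over 15 uM unlabeled; heparin inducer 20 uM final; 37 C, 6 hr; FP endpoint.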
Coupling enz = inhibits coupling enzyme system, counter-screen for aldolase hits; coupling enzyme system counterscreen, AmpLite Red fluorescence; 290,000 compounds, 0.67% hits; activity change, negative = inhibition, % at 58.2 µM, hits read low; in the data active = activity change below about -30%
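Fluorescence at 525 nm excitation and 598 nm emission measured inhibition of the coupled detection system without aldolase. Compounds (at 57.5 uM final) were preincubated 10 min at room temperature with coupling enzyme reagent before a 20 min substrate/AmpLite Red step.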
USP1-UAF1 inh = USP1/UAF1 (human) deubiquitinase inhibition | recombinant USP1/UAF1, Ub-Rhodamine cleavage fluorescence | Potency, µM (top dose mostly 57.1 µM), for inactives: top-dose activity change, negative = inhibition, hits mostly inhibitors | 390,000 compounds, 0.23% hits | AID 743255; also: potency is read from the fitted curve at half-maximal effect; nearly all actives have a fitted effect of over 60% in size
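High-throughput fluorogenic screen: 1nM USP1/UAF1 complex, Ub-Rho substrate 150nM final, 50mM HEPES pH 7.8 with 0.5mM EDTA, 0.1 mg/ml BSA, 1mM TCEP and 0.01% Tween-20.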
Tau fibril ThT = tau fibrillization inhibition (ThT binding); AID 1460; recombinant tau K18 P301L, heparin-induced fibrillization, ThT fluorescence; Potency, µM (top dose mostly 57.4 µM), for inactives: at the highest dose activity, negative = inhibition, hits mostly inhibitors; 270,000 compounds, 2.1% hits; also: potency is read from the fitted curve at half-maximal effect; nearly all actives have a fitted effect of over 55% in size
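Using a mix of unlabeled (15 uM) and Alexa 594-labeled (0.24 uM) tau K18 P301L, heparin-triggered fibrillization over 6 hr at 37 C was scored by ThT fluorescence.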
Tau fluor cs = counter-screen for tau fibril formation inhibitors | tau K18 P301L Alexa594 fluorescence, heparin fibrillization | Potency, µM (series often up to 57.7 µM), for inactives: at the top dose activity change, negative = decrease | 280,000 compounds, 0.93% hits; also: potency is read from the fitted curve at half-maximal effect; nearly all actives have a fitted effect of over 55% in size
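Human tau K18 P301L (15 uM unlabeled, 0.24 uM Alexa 594-labeled) in 100 mM sodium acetate pH 7 with 20 uM heparin, 6 hr at 37 C. ThT 30 uM added, 1 hr ambient; Alexa 594 FP and total fluorescence read at 555/632 nm.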
An asterisk follows results filed as active; ? = inconclusive; . = no result shown; ! = not confirmed by another sample; [ ] = another dose, or the depositor's remark. Unless noted, calls follow the shape of the dose curve; as a rule, active = well fitted curve in the direction sought with a large enough effect; inconclusive = small, poorly fitted or top-dose-only effect, or another doubt; inactive = no such curve, though single readings can be large; an effect the other way counts as inactive or inconclusive. % is scaled to controls: 0 for no effect and ±100 for the full control effect.

SMILES | Tau fibril FP | Coupling enz | USP1-UAF1 inh | Tau fibril ThT | Tau fluor cs
COC(=O)c1ccc(CSC(=N)N)o1 | -5.3% | 1.7 | -10.2% | ? | -3.2%
Cc1ccc(C(=O)OC[C@H]2O[C@H](Cl)C[C@@H]2OC(=O)c2ccc(C)cc2)cc1 | 3.1% | 2.4 | . | -16.8% | -2.4%
Brc1ccc(C=Nc2ccc(Nc3ccccc3)cc2)s1 | ? | -0.9 | -12.0% | 10µM* | 11.2µM*[quencher]
CCOc1ccc(CC(=O)NCc2ccc3c(c2)CCN3C(=O)c2ccccc2)cc1OCC | 7.9% | . | -19.9% | -7.3% | -2.5%
O=C(/C=C/c1ccc(Cl)cc1Cl)n1cccn1 | ? | -2.1 | -5.6% | 7.94µM* | -7.5%
Cn1cc(C(=O)N/N=C/c2ccc3c(c2)OCO3)c2ccccc21 | -10.6% | 0.3 | -23.0% | ? | ?
O=C(O)CCCN1C(=O)/C(=C\c2ccco2)SC1=S | ? | -9.5 | -11.6% | 22.4µM* | -29.2%
CCOC(=O)c1cc2c(=O)n3ccccc3nc2n(CC2CCCO2)c1=NC(=O)c1ccccc1OCC (centres undefined) | -11.0% | . | -23.4% | -9.2% | -27.3%
N=C1C=CC=C2C1=NC1(CCCCC1)N2O | ? | -48.3* | ? | 25.1µM* | -25.6%
COc1cccc(CCc2ccccc2OCC[C@@H]2C[C@@H](O)CN2C)c1 | 6.0% | -8.1 | . | -12.7% | -17.1%
Cc1ccc(N=Nc2c(N)nn3c(C)cc(C)nc23)cc1 | 0.3% | -0.5 | -12.4% | ? | -14.2%
CCOc1cc(/C=C2\SC(=S)N(Nc3ccccc3)C2=O)ccc1O | 1.4% | -2.8 | -9.3% | 11.2µM* | 12.6µM*[quencher]
COc1ccc(/C=N/c2c(-c3ccco3)nc3ccccn23)cc1OC | ? | -20.7 | -20.1% | 22.4µM* | 22.4µM*[quencher]
CC(=O)N(C1=C(N)C(=O)c2ccccc2C1=O)C(C)C | 3.0% | -43.1* | ? | -4.9% | 4.3%
O=C(Nc1ccc2nc3ccccc3nc2c1)c1ccc(Br)cc1 | 3.1% | -39.4* | -20.2% | ? | -13.9%
Oc1ccc(/C=N/Nc2ccccc2)cc1 | 14.6% | -7.6 | -20.6% | ? | ?
O=C(Nc1cccc(-c2csc(Nc3ccccc3)n2)c1)c1cc([N+](=O)[O-])cc(C(F)(F)F)c1 | . | -3.0 | -20.0% | . | .
Cc1[nH]n(C(N)=S)c(=O)c1N=Nc1cc(-c2ccc(Br)cc2)[nH]n1 | 3.0% | 1.6 | -22.2% | 2.24µM* | ?
CN1CCN(c2cc3c(c4c2[nH]c2ccccc24)C(=O)CC(C)(C)C3)CC1 | ? | -10.2 | ? | ? | 14.1µM*[quencher]
Cc1ccc2cc3cc(C(=O)N(C)c4ccccc4C)oc3nc2c1 | 2.7% | . | -25.2% | ? | -8.8%
CN(C(=O)c1cccc(NC(=O)Cc2ccc(NC(=O)C3CCN(C(=O)C4CC4)CC3)cc2)c1)C1CCCCC1 | . | . | -19.9% | . | .
CCCS(=O)(=O)c1c(S(=O)(=O)CCC)c2c(N)cccn2c1C(=O)c1ccc(F)cc1 | 0.5% | -37.7* | -5.6% | ? | -25.8%
Cc1cc(N2CCCCC2)nc2ccc(NC(=O)c3cccc(Cl)c3)cc12 | ? | . | -11.0% | 10µM* | 14.1µM*[quencher]
O=C(O)c1cccc(-c2ccc(/C=N/Nc3ccc([N+](=O)[O-])cc3)o2)c1 | -9.1% | -13.2 | ? | . | 15.8µM*[quencher]
Cc1cc(C)c2cc3c(N)c(C(=O)N4CCOCC4)sc3nc2c1 | 0.2% | 0.2 | -21.0% | 22.4µM* | ?
SMILES | Tau fibril FP | Coupling enz | USP1-UAF1 inh | Tau fibril ThT | Tau fluor cs
O=C(Sc1cccc2cccnc12)c1ccc(F)cc1 | ? | -3.2 | . | ? | -11.0%
COc1ccc(Nc2nc(N)c(C(=O)c3ccc(OC)cc3)s2)cc1 | . | -0.3 | -12.3% | . | .
Cc1ccc(C(C)C)c(OCC(=O)Nc2ccc(C(=O)OC3CCCCC3)cc2)c1 | -8.2% | . | -12.6% | -7.1% | -14.3%
O=[N+]([O-])c1ccc(/C=N/n2cnc3ccccc32)s1 | -11.5% | 1.8 | -25.8% | 14.1µM* | 25.1µM*[quencher]
CN(C)C(=O)c1ccc(-c2nc(Nc3ccncc3)c3ccccc3n2)cc1 | -7.5% | -1.4 | . | -3.4% | -18.2%
CC1(C)C=Cc2c(c3c(c4c(=O)c(-c5ccc(O)cc5)coc24)OC(C)(C)CC3)O1 | ? | -2.9 | 4.4% | ? | ?
COc1ccc2c(c1)C(=O)/C(=C/C=C/c1ccccc1)CC2 | 5.6% | -3.0 | -18.0% | 17.8% | 10.5%
COc1ccccc1N1CCN(C(=O)c2oc3ccccc3c2NC(=O)C(C)Oc2ccccc2)CC1 (centres undefined) | -14.1% | . | -28.4% | -10.4% | -25.6%
CCCCN1CCCc2cc(CN(CCCN3CCOCC3)C(=O)Nc3ccc(CC)cc3)ccc21 | -0.5% | . | -16.6% | ? | ?
CCOC(=O)c1c(C)[nH]c(C)c1S(=O)(=O)NCC(=O)NCc1cccc(Br)c1 | -10.3% | . | -8.4% | 1.5% | -8.9%
COc1ccc(-c2cc(=O)c3c(O)cc(O)c(-c4cc(-c5cc(=O)c6c(O)cc(O)cc6o5)ccc4OC)c3o2)cc1 | 17.8µM* | 1.0 | . | -11.8% | -29.8%
O=c1c2[nH]c3ccccc3c2ncn1CCC1=CCCCC1 | -6.9% | -0.2 | 2.8% | ? | -13.3%
CCc1ccc(NC(=O)N2CCCCCC2)cc1 | . | -1.5 | -19.3% | . | .
CNC(=O)c1c(N)sc2c1CCCCC2 | ? | -9.7 | . | 17.8µM* | -29.1%
Cc1cc(C)c(NS(=O)(=O)c2ccc(-c3cnc(C4CC4)o3)cc2)c(C)c1 | 0.7% | . | -7.9% | -7.5% | -22.7%
Cc1ccc(S(=O)(=O)/N=C2\C=C(NS(=O)(=O)c3ccccc3)C(=O)c3ccccc32)cc1 | . | . | 17.8µM* | . | .
CC(=O)c1cccc(NC(=O)Nc2sc3nc4n(c(=O)c3c2C)CCC(C)CC4)c1 (centres undefined) | ? | . | -18.3% | ? | 11.2µM*[quencher]
CCCCCC(=O)N=Nc1c(O)[nH]c2ccc([N+](=O)[O-])cc12 | 3.4% | 1.0 | -2.7% | -11.4% | -16.6%
O=c1c(N2CCN(c3ccccc3)CC2)csc2ccc(Cl)cc12 | -13.1% | . | -31.4% | 12.6µM* | ?
CCCCn1c(O)c(/C=C2\C=NN=C2c2ccccc2)sc1=S | 11.2µM* | -4.8 | -16.4% | -10.6% | ?
Cc1[nH]c2ccccc2c1/C=N/NC(=O)c1cccs1 | 9.7% | -9.2 | -11.4% | 11.2µM* | 17.8µM*[quencher]
COc1ccc(OC)c(NC(=O)c2cc(=O)c3c(C)cc(C)cc3o2)c1 | -11.8% | . | ? | ? | -26.8%
COc1cc(OC)c(C2C(C(=O)O)c3ccccc3C(=O)N2C)cc1OC (centres undefined) | -1.7% | -39.9* | -11.5% | 8.6% | 4.8%
COc1cc(O)cc(OC)c1OC | ? | -32.5* | . | ? | -24.6%
Cc1ccc(NC(=O)c2oc3ccc4c(c3c2C)C(=O)CC(C)(C)O4)c(C)c1 | -13.3% | . | -21.4% | -10.0% | -13.6%
COc1ccc2c(c1)c(CC(=O)OCC(N)=O)c(C)n2C(=O)c1ccc(Cl)cc1 | -9.5% | 0.8 | -12.7% | -4.0% | -18.1%
CCOc1ccc(N=C/C=C/c2ccccc2)c(O)c1 | ? | -32.1* | ? | 4.47µM* | ?
CC1CCc2sc(C(=O)NNC(=S)NC3CC3)cc2C1 (centres undefined) | . | . | -15.1% | . | .

Bioassay records deposited in PubChem by National Center for Advancing Translational Sciences (NCATS).
